Results as given in PubChem BioAssay (NCI).
Compounds without any hit were thinned out: in the full panel of roughly 83,000, 20% have a hit.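 For each line, cells grew in 96-well plates with the test compound present at a single concentration for 48 hours.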

Key:
Test in all cases: NCI-60 one-dose screen, 48 h (100 = growth as untreated, 0 = no growth, -100 = all killed)
Details in all cases: 10 µM unless noted; active = growth percent below 10; inactive = the rest
MDA-MB-435 melanoma = system: MDA-MB-435 melanoma
SW-620 colon = system: SW-620 colon
MCF7 breast = system: MCF7 breast
HCC-2998 colon = system: HCC-2998 colon
KM12 colon = system: KM12 colon
BT-549 breast = system: BT-549 breast
HCT-116 colon = system: HCT-116 colon
T-47D breast = system: T-47D breast

Measured: growth

C=C(C)COc1ccc(C(C)(C)C)cc1
inactive: MDA-MB-435 melanoma 93.4% | SW-620 colon 101% | MCF7 breast 98.5% | HCC-2998 colon 111% | KM12 colon 103%

CSc1nc2[nH]ncc2c(=O)[nH]1
inactive: BT-549 breast 88.9% | MDA-MB-435 melanoma 103% | SW-620 colon 95.4% | MCF7 breast 98.1% | HCT-116 colon 98.1% | HCC-2998 colon 108% | KM12 colon 99.9%

C/C(=N\N=C(/C)c1cccc([N+](=O)[O-])c1)c1cccc([N+](=O)[O-])c1
inactive: BT-549 breast 46.6% | MDA-MB-435 melanoma 98.9% | SW-620 colon 101% | MCF7 breast 86.8% | HCT-116 colon 89.8% | HCC-2998 colon 98% | KM12 colon 97.9%

Cc1[nH]nc(C(N)=O)c1[N+](=O)[O-]
inactive: BT-549 breast 109% | MDA-MB-435 melanoma 105% | SW-620 colon 91% | MCF7 breast 97.4% | HCT-116 colon 99.9% | KM12 colon 103%

CCCCCC(=O)OCCC1CCCCC1
inactive: BT-549 breast 98.7% | SW-620 colon 98.4% | MCF7 breast 107% | HCT-116 colon 89.8% | HCC-2998 colon 99.1% | KM12 colon 101%

CC(C)(N)CO[C@H]1C[C@H]2CC[C@@]1(C)C2(C)C
inactive: BT-549 breast 93.5% | MDA-MB-435 melanoma 94.7% | SW-620 colon 88.1% | MCF7 breast 92.5% | HCT-116 colon 89.9% | HCC-2998 colon 102% | KM12 colon 94.1%

NC(=O)NCCO
inactive: BT-549 breast 101% | MDA-MB-435 melanoma 101% | SW-620 colon 103% | MCF7 breast 98.3% | HCT-116 colon 109% | HCC-2998 colon 102% | KM12 colon 101%

CCOC(C=O)OCC
inactive: BT-549 breast 103% | MDA-MB-435 melanoma 102% | SW-620 colon 108% | MCF7 breast 95.4% | HCT-116 colon 105% | HCC-2998 colon 99.1% | KM12 colon 104%

C/C(=N\O)c1ccccn1
inactive: MDA-MB-435 melanoma 94.3% | SW-620 colon 94% | MCF7 breast 99.9% | HCT-116 colon 111% | HCC-2998 colon 109% | KM12 colon 93.8%

O=C(Oc1ccccc1Cl)c1ccc(Cl)cc1Cl
inactive: MDA-MB-435 melanoma 95.4% | SW-620 colon 98.9% | MCF7 breast 84.6% | HCT-116 colon 95.2% | HCC-2998 colon 102% | KM12 colon 87.4%

COC1OC(C(O)C(O)CO)C(O)C(O)C1O (stereo unspecified)
inactive: BT-549 breast 91% | MDA-MB-435 melanoma 105% | SW-620 colon 105% | MCF7 breast 97.1% | HCT-116 colon 90.5% | HCC-2998 colon 107% | KM12 colon 106%

O=C(O)c1ccc([N+](=O)[O-])cc1S(=O)(=O)O
inactive: BT-549 breast 108% | MDA-MB-435 melanoma 108% | SW-620 colon 105% | MCF7 breast 104% | HCT-116 colon 95.6% | HCC-2998 colon 97.8% | KM12 colon 104%

COC(=O)c1cccc([N+](=O)[O-])c1
inactive: BT-549 breast 131% | MDA-MB-435 melanoma 117% | SW-620 colon 105% | MCF7 breast 104% | HCT-116 colon 110% | KM12 colon 103%

O=C1Nc2ccccc2/C1=C\c1ccccc1O
inactive: T-47D breast 71.9% | SW-620 colon 95.8% | MCF7 breast 65.5% | HCT-116 colon 86.3% | HCC-2998 colon 94.5% | KM12 colon 82.3%

Ic1cccs1
inactive: BT-549 breast 107% | MDA-MB-435 melanoma 107% | SW-620 colon 104% | MCF7 breast 97.9% | HCT-116 colon 103% | HCC-2998 colon 108% | KM12 colon 103%

O=C(Nc1cccc(Cl)c1)c1ccc(Cl)cc1Cl
inactive: MDA-MB-435 melanoma 89.1% | SW-620 colon 92.7% | MCF7 breast 83.3% | HCT-116 colon 89% | HCC-2998 colon 106% | KM12 colon 85.1%

C/C(=N\Nc1ccc([N+](=O)[O-])cc1[N+](=O)[O-])c1ccc(Br)cc1
inactive: MDA-MB-435 melanoma 98.4% | SW-620 colon 101% | MCF7 breast 97.2% | HCT-116 colon 102% | HCC-2998 colon 99.4% | KM12 colon 93.3%

COc1cccc(C(=O)O)c1OC
inactive: MDA-MB-435 melanoma 90.9% | SW-620 colon 100% | MCF7 breast 87.2% | HCT-116 colon 103% | HCC-2998 colon 98.6% | KM12 colon 101%

CC(C)C(C)(C)C(=O)C(C)(C)C(C)(C)C
inactive: BT-549 breast 82% | MDA-MB-435 melanoma 108% | SW-620 colon 106% | MCF7 breast 97% | HCT-116 colon 97.7% | HCC-2998 colon 104% | KM12 colon 107%

CCN(C(=O)Nc1ccccc1Cl)c1ccccc1
inactive: BT-549 breast 106% | MDA-MB-435 melanoma 98.3% | SW-620 colon 108% | MCF7 breast 100% | HCT-116 colon 112% | HCC-2998 colon 111% | KM12 colon 105%

CC(CC(CCC(=O)O)(c1ccccc1)c1ccccc1)N(C)C (stereo unspecified)
inactive: BT-549 breast 68.1% | MDA-MB-435 melanoma 105% | SW-620 colon 109% | MCF7 breast 91.2% | KM12 colon 109%

CC(=O)NC(O)C(Cl)Cl (stereo unspecified)
inactive: BT-549 breast 85.9% | MDA-MB-435 melanoma 103% | SW-620 colon 114% | MCF7 breast 93.7% | HCT-116 colon 114% | HCC-2998 colon 98.4% | KM12 colon 103%
